# From PubChem BioAssay
# Rows were chosen to be rich in hits. Some 9.4% of all compounds tested hit in one or more screens of this group.
# NPC1 prom act: activators of NPC1 promoter; Huh7 NPC1 promoter luciferase reporter, 24 h; Potency, µM (highest dose often 9.22 µM), for the others: at the highest dose activation, actives largely listed as activators; 320,000 tested, 2.4% active; AID 485313; further: % of control where 0% means no effect; nearly all actives have a fitted effect of over 60% in size
#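 Quantitative HTS used a cell-based reporter: Huh7 cells stably bearing the NPC1 promoter upstream of luciferase were treated with compounds for 24 h, and promoter activation was read as luminescence.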
# Rab9 promoter act: Rab9 promoter activation. 320,000 tested, 2.8% active. Huh7 Rab9 promoter-luciferase reporter, luminescence, 24 h. AID 485297. Potency, µM (series often up to 9.22 µM), for the others: at the top dose activation, negative = inhibition, usual class: activators; further: % of control where 0% means no effect; nearly all actives have a fitted effect of over 60% in size
#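 Cells were plated at 1500 per well in reduced-serum medium with 10% FBS and left 2 h. Compound in DMSO was then added for 24 h at 37 °C. Reporter signal was read by luminescence after 10 min with luciferase detection reagent.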
# SMN2 splice enh: enhancers of SMN2 splice variant expression | HEK293 SMN2-luciferase splicing reporter, luminescence, 30-36 h | Potency, µM (series often up to 46.1 µM), for inactives: at the highest dose activity change, positive = activation, usual class: activators | 210,000 tested, 2.8% active | AID 1458; further: % of control where 0% means no effect; nearly all actives have a fitted effect of over 55% in size
#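 qHTS luciferase splicing reporter: luminescence rises when SMN2 exon 7 is included in transfected HEK293 cells. Compound exposure lasted 30-36 h at 37C, with 4.5 mM final sodium butyrate as control, followed by a ONE-Glo read.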
# ELG1 DNA repair: blocks ELG1-dependent DNA repair in HEK293T cells | Potency, µM (series often up to 46.1 µM), for the others: at the highest dose activity change, negative = inhibition, usual class: inhibitors | AID 504467 | HEK293T ELG1-luciferase reporter, luminescence, 16 h; DNA damage induced by 5-fluorouridine | 330,000 tested, 2.3% active; further: on the % scale 0 is the no-effect control and ±100 the full control effect; nearly all actives have a fitted effect of over 55% in size
#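 DMSO vehicle served as the neutral condition. Each well held 2,000 cells given 5-fluorouridine plus compound; after 16 hr at 37 °C/5% CO2, ONE-Glo was added and luciferase measured 30 min later.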
# FLuc modulator: inhibits or activates purified firefly luciferase, miR-21 counter-screen | Potency, µM (titrated, usually from 57.5 µM), without a hit: top-dose activity change, negative = inhibition, hits mostly inhibitors | purified FLuc, Km substrates, luminescence inhibition | 360,000 tested, 6.9% active | AID 588342;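 further: plate controls were vehicle for no effect and reference inhibitor for full effect; nearly all actives have a fitted effect of over 55% in size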
# Target sequence (P08659 whole entry, looked up): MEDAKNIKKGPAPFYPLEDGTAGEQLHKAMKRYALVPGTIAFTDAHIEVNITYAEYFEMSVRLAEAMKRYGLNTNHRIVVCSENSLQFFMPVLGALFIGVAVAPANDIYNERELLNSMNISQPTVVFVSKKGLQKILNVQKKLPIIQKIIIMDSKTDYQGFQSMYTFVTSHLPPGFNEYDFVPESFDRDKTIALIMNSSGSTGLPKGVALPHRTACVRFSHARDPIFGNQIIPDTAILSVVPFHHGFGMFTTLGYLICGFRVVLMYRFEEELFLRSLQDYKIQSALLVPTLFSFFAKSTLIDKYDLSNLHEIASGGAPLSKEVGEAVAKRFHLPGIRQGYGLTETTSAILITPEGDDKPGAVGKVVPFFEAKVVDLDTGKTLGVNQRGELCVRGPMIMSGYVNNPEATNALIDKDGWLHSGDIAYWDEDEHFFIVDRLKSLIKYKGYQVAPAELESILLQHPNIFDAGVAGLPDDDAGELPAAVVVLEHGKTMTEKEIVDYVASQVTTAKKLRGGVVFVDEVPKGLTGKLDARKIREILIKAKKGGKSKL
#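 Purified P. pyralis luciferase, 10 nM final, with Km-level 10 uM D-luciferin and 10 uM ATP in 50 mM Tris acetate pH 7.5, 10 mM Mg acetate, 0.01% Tween-20, 0.05% BSA; 6-point qHTS titration about 60 µM downward; luminescence read.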
# ELG1 genotoxic: genotoxicity induction in ELG1-luciferase HEK293T cells. HEK293T ELG1-luciferase reporter, luminescence, 16 h. Potency, µM (series often up to 46 µM), inactives show at the top dose activity change, positive = activation, actives largely listed as activators. 330,000 tested, 1.3% active. AID 504466; further: % of control where 0% means no effect; nearly all actives have a fitted effect of over 60% in size
#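 HEK293T cells expressing luciferase-tagged ELG1 were exposed to compound or DMSO vehicle for 16 hr at 37 °C and 5% CO2. Luciferase activity was then measured with ONE-Glo after 30 min at room temperature.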
# An asterisk follows results filed as active; ? = inconclusive; nt = no result given; [ ] = dose if it differs, or a comment. The call rests on the fitted dose curve; in most records, active means well fitted curve in the direction sought with a large enough effect; inconclusive means small, poorly fitted or top-dose-only effect, or another doubt; inactive means no such curve, though single readings can be large; an effect the other way counts as inactive or inconclusive. Potency means the concentration at half of the fitted maximal effect.
SMILES,NPC1 prom act,Rab9 promoter act,SMN2 splice enh,ELG1 DNA repair,FLuc modulator,ELG1 genotoxic
CC(C)c1ccc(-c2nnn(CCC(=O)O)n2)cc1,-18%,-25%,-27%,22%,9.5µM*,-4%
Cc1ccc(C)c(NS(=O)(=O)c2cc(C(=O)NCCSC3CCCCC3)ccc2C)c1,10%,1%,-21%,21µM*,0%,-1%
Cc1nc2cc(F)ccc2n1C1CCN(C(=O)c2ccc(F)cc2F)CC1,-9%,-16%,-72%,9.2µM*,-1%,-11%
Cc1ccc(Oc2ccc3c(c2)C(=O)N(c2ccc(S(=O)(=O)Nc4nccs4)cc2)C3=O)cc1,-5%,-5%,-15%,-2%,19µM*,-2%
CCN1CCN(C(=O)CN2C(=O)c3ccccc3S2(=O)=O)CC1,?,2.5µM*,nt,?,?,?
CCN(CCNC(=O)Nc1ccc(Cl)cc1)c1ccccc1,0%,-2%,-83%,5.2µM*,-14%,-5%
Cc1ccc(Cn2nnnc2CN2CCC(NC(=O)c3ccc(Br)cc3)CC2)cc1,3%,1%,-72%,21µM*,-17%,-5%
Oc1ccc(/C=N/Nc2ncc(Cl)cc2Cl)cc1,15%,13%,nt,?,?,?
Cc1ccc(OCC(=O)Nc2cccc(C(=O)OCc3cc(=O)n4nc(C)sc4n3)c2)cc1,nt,nt,nt,nt,9.5µM*,nt
O=C(N/N=C\c1cccc(Cl)c1)c1ccc(Cn2cc(Br)c([N+](=O)[O-])n2)o1,1%,-2%,-35%,?,5.4µM*,-1%
O=C(N/N=C/c1ccc(Br)o1)c1ccc2c(c1)OCCO2,3.2µM*,3.2µM*,11µM*,?,6µM*,?
Cc1ccn2c(Nc3ccc4c(c3)OCCO4)c(-c3ccc(C)o3)nc2c1,nt,nt,?,nt,13µM*,nt
COC(=O)c1ccc(NC(=O)CN(Cc2ccccc2)S(=O)(=O)c2ccc(Cl)cc2)cc1,nt,nt,-26%,nt,-7%,nt
Cn1c(N/N=C/c2ccccc2)nc2sc3c(c2c1=O)CCC3,1%,-2%,-26%,6%,15µM*,1%
CCn1c(=O)n(CC)c2cc(N3CCCC3)c(NC(=O)c3ccc(OC)c(Br)c3)cc21,-7%,-9%,nt,12µM*,1%,-3%
CCc1ccc(CNC(=O)c2nn(C)c3c2CS(=O)(=O)c2ccccc2-3)cc1,1%,2%,nt,?,2%,-10%
Cn1c(=O)n(C)c2cc([N+](=O)[O-])c(N3CCN(S(=O)(=O)c4ccccc4)CC3)cc21,-4%,-5%,nt,12µM*,2%,-8%
CCc1ccc(Cn2c(CNS(=O)(=O)c3ccc(F)c(Cl)c3)nc3cccnc32)cc1,nt,nt,nt,nt,-8%,nt
COc1ccc(/C=C/C(=O)O/N=C(\N)c2ccccc2)cc1OC,?,?,?,?,17µM*,?
C[C@@H]1CN([C@H](C)CO)C(=O)c2cccc(NC(=O)Nc3ccc(F)cc3)c2O[C@H]1CN(C)C(=O)Nc1ccc(C(F)(F)F)cc1,nt,nt,nt,6.5µM*,nt,-5%
COc1ccccc1N=C(C)C1=C(O)CSC1=O,-4%,-25%,-12%,20%,0%,7%
CCOc1ccc(-c2cc3c(=O)n(CC(=O)Nc4cc(F)ccc4C)ccn3n2)cc1,nt,nt,nt,nt,-3%,nt
CC(=O)c1cccc(NC(=O)Cn2nc(C)n3cccc3c2=O)c1,nt,nt,nt,nt,-15%,nt
COc1ccc(OC)c(NC(=O)C2CCCN(S(=O)(=O)c3cccc4nsnc34)C2)c1 (stereo not drawn),-2%,-6%,-9%,21µM*,2%,-9%
CC(C)N1C(=O)CN(C2CCCCCC2)C(=O)C1c1ccccc1F (stereo not drawn),3.5µM*,?,7%,?,-14%,?
SMILES,NPC1 prom act,Rab9 promoter act,SMN2 splice enh,ELG1 DNA repair,FLuc modulator,ELG1 genotoxic
Cc1ccc(CNc2ccc3cc(S(=O)(=O)N4CCCCC4)ccc3n2)cc1,nt,nt,nt,nt,-2%,nt
Cc1cccn2c(=O)nc(SCC(=O)c3ccccc3)nc12,17%,18%,nt,?,-2%,21µM*
Cc1cnc(NC(=O)c2sc3ccccc3c2Cl)s1,?,?,1µM*,?,0.3µM*,0.65µM*
COc1ccc(-c2noc(-c3ccc(Br)o3)n2)cc1OC,15%,30%,23%,?,-8%,?
CCN(CC)S(=O)(=O)c1cc(C(=O)OCC(=O)Nc2ccc(-c3nc4ccc(C)cc4s3)cc2)ccc1F,0.4µM*,0.32µM*,1.6µM*,?,5.4µM*,10µM*
CCOC(=O)C1CCCN(C(=O)c2cc(Nc3ccc(OC)cc3OC)nc3ccccc23)C1 (stereo not drawn),10%,10%,-3%,?,9.5µM*,-8%
COc1ccccc1-n1nnnc1SCC(=O)NCC1CCCO1 (stereo not drawn),-3%,-7%,nt,?,-2%,0%
Cc1cccc(CN2C(=O)/C(=C\c3ccc(C(=O)NCCN4CCOCC4)cc3)Sc3ccccc32)c1,2%,-10%,nt,21µM*,-1%,-16%
COC(=O)c1ccc(NC(=O)NC(C)c2c(-n3cccc3)sc(C)c2C)cc1 (stereo not drawn),nt,nt,-2%,nt,-2%,nt
c1ccc(CNc2nc3ccccc3c3nc(-c4ccccc4)nn23)cc1,nt,nt,2%,nt,5%,nt
CCCCCCC[C@@H](C/C=C/CCC(=O)N(C)C/C(=C/Cl)C/C(=C\C(=O)N1C[C@H](O)CC1=O)OC)OC,nt,nt,nt,?,nt,-11%
CCC(=NCc1ccccc1)c1c(C(F)(F)F)[nH]n(-c2nc3ccccc3s2)c1=O,20%,3%,-2%,?,12µM*,?
COc1cccc(/C=C/c2onc(C)c2S(=O)(=O)N2CCC(C(=O)N3CCCCC3)CC2)c1,nt,nt,nt,nt,-7%,nt
CC(C)=NNc1nc(-c2ccc([N+](=O)[O-])cc2)cs1,7%,12%,-26%,17%,?,9%
O=C(Nc1nc(=O)c2ccccc2s1)c1ccc(Cl)cc1,2.8µM*,2.5µM*,13µM*,?,1.1µM*,1.8µM*
COc1cc(/C=N/NC(=O)C2COc3ccccc3O2)ccc1O (stereo not drawn),1%,-1%,nt,-3%,?,-4%
Cc1c(Cl)cccc1-n1ncc(C(=O)NC2CCCC2)c1C1CCN(C(=O)OC(C)(C)C)CC1,nt,nt,nt,nt,-1%,nt
CC1(C)CC(=O)C(C(C2=C(O)CC(C)(C)CC2=O)c2ccc(O)c([N+](=O)[O-])c2)=C(O)C1,-5%,0%,4%,7%,24µM*,4%
CCc1cccc(NC(=O)c2nc(-c3ccncc3)no2)c1,nt,nt,nt,nt,-6%,nt
O=C(Nc1cccc2ccccc12)c1cn(-c2ccccc2)nc1-c1cccs1,4%,-4%,-1%,-9%,?,1%
O=C(Nc1nccs1)c1cc(Cl)nc2ccccc12,-4%,1%,nt,-21%,-4%,-4%
O=C(c1cnccn1)N1CCC2(CC1)CN(Cc1cc(C(F)(F)F)cc(C(F)(F)F)c1)C2,nt,nt,-5%,nt,nt,nt
